The results in this text go back to PubChem BioAssay (EPA / NIEHS).

Where “and” joins values, the source holds several entries; their conditions need not be identical. Identical values can stand only once. Results filed as inconclusive are left out. Calls of active or inactive are those of the source. The calls were made as follows, unless noted: active = hit-call score of the fitted dose curve at least 0.9, where 1 is the maximum; inactive = score below 0.9.

Experiment [1] deals with Nuclear respiratory factor 1 (Homo sapiens) (UniProt Q16656). The experiment in a line: ATG_NRF1_CIS: Attagene CIS-FACTORIAL HepG2 Assay for human Nuclear Respiratory Factor 1 (NRF1) Orphan Gene (AID 2282987). The conditions noted are these: HepG2 NRF1 cis-element reporter, Attagene multiplex; actives raise or lower the signal. In a few lines:
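Transcriptional reporter readout, one component of a 52-endpoint multiplexed HepG2 panel. Exposure 24 h; mRNA detected via RT-PCR and fluorescent capillary electrophoresis; fitting in both directions against DMSO.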

Experiment [2] in a line: ATG_NFI_CIS: Attagene CIS-FACTORIAL HepG2 Assay for human Nuclear Factor I (NFI) (AID 2282989). As to conditions: HepG2 cis-regulatory reporter, NFI response element transcription; actives raise or lower the signal. In a few lines: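 Transient MRTU transfection of HepG2 → 24 h chemical dosing → total RNA, oligo(dT) RT → PCR, 6-FAM primer extension, HpaI cut → capillary electrophoresis. Endpoint fitted bidirectionally relative to DMSO.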

The target in experiment [3] is Myc proto-oncogene protein (Homo sapiens) (UniProt P01106). The experiment in a line: ATG_Myc_CIS: Attagene CIS-FACTORIAL HepG2 Assay for human Myelocytomatosis (Myc) Proto-Oncogene Transcription Factor (AID 2282990). The conditions noted are these: HepG2, Attagene cis-reporter transcription factor activity; actives raise or lower the signal. In a few lines: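 HepG2 cells transiently transfected with multiple cis-promoter-driven reporter transcription units, so endogenous TF activity is read. After 24 h compound exposure, reporter mRNA was quantified by RT-PCR, 6-FAM labelling, HpaI digestion and capillary electrophoresis; bidirectional fit versus DMSO.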

Experiment [4] can be described thus: ATG_NF_kB_CIS: Attagene CIS-FACTORIAL HepG2 Assay for human Nuclear Factor Kappa B (NF-kB) (AID 2282991). As to conditions: HepG2 Attagene cis-factorial NF-kB reporter mRNA; actives raise or lower the signal. Summed up:
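HepG2, transient multi-reporter transfection, cis promoter elements (endogenous TFs). 24 h exposure. Total RNA → RT → PCR → 6-FAM label → HpaI → CE. Gain/loss vs DMSO.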

Experiment [5] in a line: ATG_NRF2_ARE_CIS: Attagene CIS-FACTORIAL HepG2 Assay for human Nuclear Factor Erythroid 2 Related Factor 2 (NFR2) response to Antioxidant Response Elements (ARE) (AID 2282992). As to conditions: HepG2 Attagene ARE/NRF2 reporter, transcription factor activity; actives raise or lower the signal. In a few lines:
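Endogenous transcription factor activity read out as reporter transcript levels (RT-PCR plus capillary electrophoresis, fluorescence) in transiently transfected HepG2 cells. Measured at 24 h after dosing; gain or loss of signal fitted versus DMSO.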

A short description of experiment [6]: ATG_Oct_MLP_CIS: Attagene CIS-FACTORIAL HepG2 Assay for human Octamer-Binding Transcription Factor (Oct) (AID 2282993). The conditions noted are these: HepG2 Attagene cis-factorial Oct reporter, mRNA; actives raise or lower the signal. In a few lines:
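Transient MRTU transfection of HepG2 → 24 h compound treatment → RNA isolation, reverse transcription, PCR → 6-FAM primer extension, HpaI digest → capillary electrophoresis. Activity fitted both directions against DMSO.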

Experiment [7] has as its target Cellular tumor antigen p53 (Homo sapiens) (UniProt P04637). As to the kind of experiment: ATG_p53_CIS: Attagene CIS-FACTORIAL HepG2 Assay for human p53 Transcription Factor (AID 2282994). As to conditions: HepG2 p53 cis-element reporter, Attagene mRNA; actives raise or lower the signal. Summed up:
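Endogenous p53 activity read in transiently transfected HepG2 from a cis-element-driven reporter transcript after 24 h exposure. RNA reverse-transcribed, PCR-amplified, fluorescently labelled and sized by capillary electrophoresis; gain or loss fitted against DMSO baseline.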

Experiment [8] is described as follows: BSK_3C_TissueFactor: BioMAP Diversity Plus: 3C Assay for Tissue Factor Biomarker Activity (AID 2282997). As to conditions: BioMAP 3C HUVEC, tissue factor biomarker readout; actives raise or lower the signal. In a few lines: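 Tissue factor on primary human umbilical vein endothelium was read by ELISA 24 h after dosing, gain or loss relative to DMSO. Cytotoxicity ran alongside via SRB (0.1%, TCA-fixed, 560 nm).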

Experiment [9] in a line: BSK_3C_VCAM1: BioMAP Diversity Plus: 3C Assay for Vascular cell adhesion molecule 1 (VCAM1) Biomarker Activity (AID 2282999). The conditions noted are these: BioMAP 3C HUVEC, VCAM1 ELISA, cytokine-stimulated; actives raise or lower the signal. Summed up:
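Vascular primary endothelium (human umbilical vein) was exposed to chemicals and assayed 24 h later. VCAM-1 levels came from ELISA, with DMSO serving as baseline for bidirectional fitting.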
For orientation: ELISA stands for enzyme-linked immunosorbent assay.

The nature of experiment [10]: BSK_4H_Eotaxin3: BioMAP Diversity Plus: 4H Assay for Eotaxin 3 Biomarker Activity (AID 2283000). As to conditions: primary human endothelial cells (HUVEC); actives raise or lower the signal. Summed up:
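Human umbilical vein endothelial cells (BSK_4H system) dosed with test chemical; Eotaxin-3 (CCL26) measured by ELISA 24 h after dosing. Bidirectional curve fitting relative to DMSO negative control as baseline.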

Read-out in experiment [11]: Intercellular Adhesion Molecule 1 (ICAM1), ICAM1 (gene 3383)
The experiment in a line: BSK_3C_ICAM1: BioMAP Diversity Plus: 3C Assay for Intercellular Adhesion Molecule 1 (ICAM1) Biomarker Activity (AID 2283003). The conditions noted are these: primary human endothelial cells (HUVEC); actives raise or lower the signal. In a few lines: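 Chemicals are dosed onto primary human umbilical vein endothelium (3C system). After 24 h, ICAM-1 is measured by ELISA, and responses are fitted bidirectionally relative to DMSO.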

The nature of experiment [12]: BSK_3C_Proliferation: Cell Proliferation Assessment in the BioMAP Diversity Plus: 3C Assay (AID 2283006).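 Also: potency may reflect either rise or fall in cell number versus DMSO.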 As to conditions: primary human endothelial cells (HUVEC). In a few lines:
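Cells (human umbilical vein endothelial, sub-confluent) receive test chemical; after 48 h they are fixed in 10% trichloroacetic acid, stained with 0.1% SRB and read at 560 nm. Activity is referenced to DMSO, fitting increases and decreases.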

The target of experiment [13] is Peroxisome proliferator-activated receptor gamma (Homo sapiens) (UniProt P37231). As to the kind of experiment: ATG_PPARg_TRANS: Attagene TRANS-FACTORIAL HepG2 Assay for human Peroxisome Proliferator-activated Receptor-gamma (PPARg) (AID 2283007; active = hit-call score of the fitted dose curve at least 0.9, where 1 is the maximum). In a few lines: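 Multiplexed reporter transcription units in HepG2, 24 h dosing, reporter transcripts quantified by fluorescent RT-PCR and capillary electrophoresis. Increase over DMSO scored.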

Experiment [14] deals with Nuclear receptor subfamily 1 group I member 2 (Homo sapiens) (UniProt O75469). The experiment in a line: ATG_PXR_TRANS: Attagene TRANS-FACTORIAL HepG2 Assay for human Pregnane X Receptor (PXR) (AID 2283008; active = hit-call score of the fitted dose curve at least 0.9, where 1 is the maximum). Summed up: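 Transactivation by exogenous PXR–GAL4 fusion measured as reporter transcript induction after 24 h compound treatment of transfected human HepG2 cells. Read-out via RT-PCR and capillary electrophoresis of labelled fragments, fitted upward relative to DMSO.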

Experiment [15] addresses human Peroxisome Proliferator-activated Receptor alpha (PPARa), PPARA (gene 5465) (UniProt Q07869). As to the kind of experiment: ATG_PPARa_TRANS: Attagene TRANS-FACTORIAL HepG2 Assay for human Peroxisome Proliferator-activated Receptor alpha (PPARa) (AID 2283001; active = hit-call score of the fitted dose curve at least 0.9, where 1 is the maximum). Summed up:
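Cells (HepG2) are transfected with multiple reporter transcription units, exposed to chemical for 24 h, then total RNA is reverse-transcribed and amplified. Labelled products are quantified by capillary electrophoresis; induction is referenced to DMSO.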

Experiment [16] addresses human Peroxisome Proliferator-activated Receptor delta (PPARd), PPARD (gene 5467) (UniProt Q03181). The experiment in a line: ATG_PPARd_TRANS: Attagene TRANS-FACTORIAL HepG2 Assay for human Peroxisome Proliferator-activated Receptor delta (PPARd) (AID 2283002; active = hit-call score of the fitted dose curve at least 0.9, where 1 is the maximum). In a few lines:
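HepG2 cells transiently transfected with multiplexed GAL4-UAS reporter units and exogenous chimeric NR-Gal4 proteins; 24 h compound exposure. Reporter mRNA measured by RT-PCR, 6-FAM labelling, HpaI digestion and capillary electrophoresis; gain of signal versus DMSO.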

In experiment [17] the target is human Retinoic Acid Receptor beta (RARb), RARB (gene 5915) (UniProt P10826). The experiment in a line: ATG_RARb_TRANS: Attagene TRANS-FACTORIAL HepG2 Assay for human Retinoic Acid Receptor beta (AID 2283004; active = hit-call score of the fitted dose curve at least 0.9, where 1 is the maximum). In a few lines: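 Induction of reporter mRNA from a chimeric RARb-Gal4 construct was measured by RT-PCR, FAM labelling, HpaI digestion and capillary electrophoresis. Measurements followed 24 h compound treatment of transiently transfected human HepG2 liver cells, with DMSO as baseline.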

Experiment [18] has as its target Retinoic acid receptor alpha (Homo sapiens) (UniProt P10276). The experiment in a line: ATG_RARa_TRANS: Attagene TRANS-FACTORIAL HepG2 Assay for human Retinoic Acid Receptor alpha (RARa) (AID 2283005; active = hit-call score of the fitted dose curve at least 0.9, where 1 is the maximum). In a few lines:
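HepG2 cells transiently transfected with multiple reporter units expressing chimeric RARα-GAL4 fusion, with GAL4-UAS-driven reporters. After 24 h compound exposure, reporter mRNA induction quantified by RT-PCR and capillary electrophoresis with fluorescent labeling; gain-of-signal fitted relative to DMSO control.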

In experiment [19] the target is human Retinoic Acid Receptor gamma (RARg), RARG (gene 5916) (UniProt P13631). The experiment in a line: ATG_RARg_TRANS: Attagene TRANS-FACTORIAL HepG2 Assay for human Retinoic Acid Receptor gamma (RARg) (AID 2283009; active = hit-call score of the fitted dose curve at least 0.9, where 1 is the maximum). Summed up: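 TRANS format measured activity of exogenous NR-GAL4 fusion (RARg) in transfected HepG2 liver cells after 24 h dosing. Induced reporter RNA was detected by RT-PCR/capillary electrophoresis fluorescence, analysed in the positive direction against DMSO.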
Chain of human Retinoic Acid Receptor gamma (RARg), RARG (gene 5916) (P13631 whole entry, looked up, the tested form may be a part): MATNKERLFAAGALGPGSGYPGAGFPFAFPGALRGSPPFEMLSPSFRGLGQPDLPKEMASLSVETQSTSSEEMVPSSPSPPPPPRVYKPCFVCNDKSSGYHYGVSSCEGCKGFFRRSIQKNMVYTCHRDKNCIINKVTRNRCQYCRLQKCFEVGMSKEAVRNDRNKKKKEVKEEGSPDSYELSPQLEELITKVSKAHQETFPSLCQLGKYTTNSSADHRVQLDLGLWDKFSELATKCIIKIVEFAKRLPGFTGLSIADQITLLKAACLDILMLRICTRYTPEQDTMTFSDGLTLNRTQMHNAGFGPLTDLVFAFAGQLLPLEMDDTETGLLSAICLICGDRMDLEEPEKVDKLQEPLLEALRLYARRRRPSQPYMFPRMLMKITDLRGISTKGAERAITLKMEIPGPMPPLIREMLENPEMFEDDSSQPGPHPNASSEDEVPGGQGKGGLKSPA

Chain of Retinoic acid receptor alpha (Homo sapiens) (P10276 whole entry, looked up, the tested form may be a part): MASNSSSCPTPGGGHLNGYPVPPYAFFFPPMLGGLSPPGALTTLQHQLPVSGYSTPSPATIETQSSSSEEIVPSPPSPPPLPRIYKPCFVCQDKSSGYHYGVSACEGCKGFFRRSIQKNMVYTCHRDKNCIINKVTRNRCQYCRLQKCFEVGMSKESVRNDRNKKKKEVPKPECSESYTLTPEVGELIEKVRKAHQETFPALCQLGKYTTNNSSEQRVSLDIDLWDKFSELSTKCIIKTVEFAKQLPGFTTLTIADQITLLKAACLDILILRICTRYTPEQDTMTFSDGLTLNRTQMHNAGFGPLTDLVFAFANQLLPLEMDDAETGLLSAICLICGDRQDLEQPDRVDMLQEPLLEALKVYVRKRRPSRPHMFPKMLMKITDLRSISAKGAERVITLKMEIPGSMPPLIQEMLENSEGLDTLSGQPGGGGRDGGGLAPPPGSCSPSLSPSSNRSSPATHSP
Chain of Nuclear respiratory factor 1 (Homo sapiens) (Q16656 whole entry, looked up): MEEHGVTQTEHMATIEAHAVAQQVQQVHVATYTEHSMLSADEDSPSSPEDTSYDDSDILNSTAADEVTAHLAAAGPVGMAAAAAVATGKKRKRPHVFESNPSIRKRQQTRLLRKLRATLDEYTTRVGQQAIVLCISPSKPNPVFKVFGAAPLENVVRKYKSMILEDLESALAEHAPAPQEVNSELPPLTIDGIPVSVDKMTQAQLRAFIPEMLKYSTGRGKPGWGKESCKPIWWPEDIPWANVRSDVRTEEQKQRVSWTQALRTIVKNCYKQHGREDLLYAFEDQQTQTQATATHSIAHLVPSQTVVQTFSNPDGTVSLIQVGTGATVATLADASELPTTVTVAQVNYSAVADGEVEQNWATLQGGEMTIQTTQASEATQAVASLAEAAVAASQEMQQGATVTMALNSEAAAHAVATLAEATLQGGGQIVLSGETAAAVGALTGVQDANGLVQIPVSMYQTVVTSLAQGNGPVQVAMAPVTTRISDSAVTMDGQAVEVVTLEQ
Chain of Nuclear receptor subfamily 1 group I member 2 (Homo sapiens) (O75469 whole entry, looked up, the tested form may be a part): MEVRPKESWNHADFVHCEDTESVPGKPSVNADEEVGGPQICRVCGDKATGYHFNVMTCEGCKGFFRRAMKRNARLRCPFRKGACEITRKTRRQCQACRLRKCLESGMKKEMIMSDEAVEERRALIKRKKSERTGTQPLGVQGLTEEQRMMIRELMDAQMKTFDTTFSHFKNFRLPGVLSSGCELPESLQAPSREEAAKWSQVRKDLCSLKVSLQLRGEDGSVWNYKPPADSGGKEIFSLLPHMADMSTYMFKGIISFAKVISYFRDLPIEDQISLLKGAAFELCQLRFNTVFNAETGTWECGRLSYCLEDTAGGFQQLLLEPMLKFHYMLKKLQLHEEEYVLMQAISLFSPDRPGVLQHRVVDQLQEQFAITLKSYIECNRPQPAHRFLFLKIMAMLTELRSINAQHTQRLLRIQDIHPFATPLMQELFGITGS
Chain of human Peroxisome Proliferator-activated Receptor delta (PPARd), PPARD (gene 5467) (Q03181 whole entry, looked up, the tested form may be a part): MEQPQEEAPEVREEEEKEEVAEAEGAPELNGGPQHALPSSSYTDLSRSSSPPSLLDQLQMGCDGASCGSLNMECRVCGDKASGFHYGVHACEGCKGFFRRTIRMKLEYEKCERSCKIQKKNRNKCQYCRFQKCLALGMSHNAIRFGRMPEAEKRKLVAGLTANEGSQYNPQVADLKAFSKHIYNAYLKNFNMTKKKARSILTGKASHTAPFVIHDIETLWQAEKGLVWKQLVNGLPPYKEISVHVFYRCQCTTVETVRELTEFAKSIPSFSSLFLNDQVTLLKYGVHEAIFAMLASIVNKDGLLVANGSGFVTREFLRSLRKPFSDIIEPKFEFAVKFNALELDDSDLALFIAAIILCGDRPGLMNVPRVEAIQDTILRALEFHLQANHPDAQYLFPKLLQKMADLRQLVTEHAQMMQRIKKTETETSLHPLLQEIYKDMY
Chain of human Retinoic Acid Receptor beta (RARb), RARB (gene 5915) (P10826 whole entry, looked up, the tested form may be a part): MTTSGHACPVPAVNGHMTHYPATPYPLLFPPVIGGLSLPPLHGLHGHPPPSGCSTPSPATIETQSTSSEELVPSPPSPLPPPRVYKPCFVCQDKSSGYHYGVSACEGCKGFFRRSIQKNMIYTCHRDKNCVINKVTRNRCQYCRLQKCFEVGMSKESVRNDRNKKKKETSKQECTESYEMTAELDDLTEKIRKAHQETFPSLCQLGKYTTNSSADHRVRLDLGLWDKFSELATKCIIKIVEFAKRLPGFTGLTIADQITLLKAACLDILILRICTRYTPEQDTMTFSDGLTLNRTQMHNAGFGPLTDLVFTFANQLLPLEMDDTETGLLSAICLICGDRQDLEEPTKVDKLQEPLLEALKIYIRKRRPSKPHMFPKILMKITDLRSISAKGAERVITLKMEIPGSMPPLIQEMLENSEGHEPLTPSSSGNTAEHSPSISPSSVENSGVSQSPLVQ
Chain of Peroxisome proliferator-activated receptor gamma (Homo sapiens) (P37231 whole entry, looked up): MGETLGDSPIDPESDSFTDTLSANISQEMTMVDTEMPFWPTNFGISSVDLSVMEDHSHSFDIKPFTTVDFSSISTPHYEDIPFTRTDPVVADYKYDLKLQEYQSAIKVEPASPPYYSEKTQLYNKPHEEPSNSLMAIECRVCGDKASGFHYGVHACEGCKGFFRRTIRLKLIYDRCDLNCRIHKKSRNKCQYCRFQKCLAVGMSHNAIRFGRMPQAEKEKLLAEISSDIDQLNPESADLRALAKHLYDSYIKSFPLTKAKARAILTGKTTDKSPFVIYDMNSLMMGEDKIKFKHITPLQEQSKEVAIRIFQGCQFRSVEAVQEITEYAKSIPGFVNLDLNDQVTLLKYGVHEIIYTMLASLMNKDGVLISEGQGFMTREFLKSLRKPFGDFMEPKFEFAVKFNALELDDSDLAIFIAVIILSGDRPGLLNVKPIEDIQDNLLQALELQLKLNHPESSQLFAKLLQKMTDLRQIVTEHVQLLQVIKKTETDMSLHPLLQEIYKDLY
Chain of Myc proto-oncogene protein (Homo sapiens) (P01106 whole entry, looked up): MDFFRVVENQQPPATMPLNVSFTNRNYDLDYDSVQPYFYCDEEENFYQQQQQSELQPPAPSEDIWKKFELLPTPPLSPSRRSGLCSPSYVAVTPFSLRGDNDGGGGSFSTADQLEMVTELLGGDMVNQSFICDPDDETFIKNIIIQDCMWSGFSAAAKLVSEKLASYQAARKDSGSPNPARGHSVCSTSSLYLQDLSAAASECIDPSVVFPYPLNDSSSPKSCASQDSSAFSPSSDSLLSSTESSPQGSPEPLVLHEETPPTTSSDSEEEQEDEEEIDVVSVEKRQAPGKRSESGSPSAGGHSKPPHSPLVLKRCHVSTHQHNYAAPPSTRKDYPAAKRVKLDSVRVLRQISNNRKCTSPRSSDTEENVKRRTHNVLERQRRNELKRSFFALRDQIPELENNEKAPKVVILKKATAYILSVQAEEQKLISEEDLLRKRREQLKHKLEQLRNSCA
Chain of Cellular tumor antigen p53 (Homo sapiens) (P04637 whole entry, looked up): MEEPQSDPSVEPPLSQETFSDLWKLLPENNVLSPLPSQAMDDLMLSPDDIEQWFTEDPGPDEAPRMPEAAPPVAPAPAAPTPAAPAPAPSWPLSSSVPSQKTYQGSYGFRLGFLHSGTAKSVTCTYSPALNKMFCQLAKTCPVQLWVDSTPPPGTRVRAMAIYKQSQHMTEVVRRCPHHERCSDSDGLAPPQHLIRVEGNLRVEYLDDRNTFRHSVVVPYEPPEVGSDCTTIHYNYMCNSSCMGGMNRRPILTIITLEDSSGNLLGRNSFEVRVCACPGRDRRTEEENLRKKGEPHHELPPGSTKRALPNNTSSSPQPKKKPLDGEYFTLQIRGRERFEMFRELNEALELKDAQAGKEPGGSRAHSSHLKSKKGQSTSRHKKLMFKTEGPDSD
Chain of human Peroxisome Proliferator-activated Receptor alpha (PPARa), PPARA (gene 5465) (Q07869 whole entry, looked up): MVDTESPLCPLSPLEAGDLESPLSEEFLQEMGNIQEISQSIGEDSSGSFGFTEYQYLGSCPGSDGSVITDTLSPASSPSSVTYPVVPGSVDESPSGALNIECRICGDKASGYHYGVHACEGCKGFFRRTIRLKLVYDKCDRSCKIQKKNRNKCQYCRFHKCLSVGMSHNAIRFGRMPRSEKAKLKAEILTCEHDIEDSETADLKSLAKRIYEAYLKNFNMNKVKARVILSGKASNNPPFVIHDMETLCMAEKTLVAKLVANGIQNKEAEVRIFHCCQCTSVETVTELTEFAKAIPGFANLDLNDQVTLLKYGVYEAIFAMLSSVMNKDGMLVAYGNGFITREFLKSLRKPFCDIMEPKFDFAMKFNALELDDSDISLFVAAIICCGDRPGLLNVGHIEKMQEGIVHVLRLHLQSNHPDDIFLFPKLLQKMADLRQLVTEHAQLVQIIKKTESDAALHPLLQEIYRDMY

As a reminder, the AC50 is the concentration at which the activity in the assay is half-maximal. As for `CCN=C1C=CC(=C(c2ccc(N(CC)CC)cc2)c2ccc(N(CC)CC)cc2)c2ccccc21`, the AC50 is 1.04 µM (active) in experiment [1]; 0.0811 µM (active) in [5]; 0.566 µM (active) in experiment [6]; 0.917 µM (active) in experiment [7]; 1.96 µM (active) and 1.79 µM (active) in [8]; 2.64 µM (active) and 2.81 µM (active) in [9]. Besides, the AC50 in experiment [10] was 1.74 µM (active); in experiment [11], 3.69 µM (active) and 3.76 µM (active); in [12] it was 888 nM (active) and 871 nM (active). The result in experiment [2], in experiment [3], in experiment [4], in [13] and in [14] was inactive.

Take `O=C1C=CC(=O)N1c1ccccc1`: the result in experiment [1], in experiment [2], in experiment [3], in experiment [4], in [6] and in [7] was inactive. In addition, the compound was classed as inactive in experiment [15], in experiment [16], in [17], in [18] and in experiment [13]. The AC50 in experiment [5] was 53.8 µM (active).

Take `OCCCCl`: the outcome in experiment [1], in [2], in [3], in [4], in experiment [5] and in [6] was inactive. The call in experiment [7], in experiment [16], in experiment [17], in [18] and in experiment [14] was inactive.

With `CCN(CC)c1ccc(N=Nc2ccccc2)cc1`, the AC50 in experiment [1] is 35.4 µM (active); in experiment [5] it was 3.86 µM (active); in experiment [9] it was 20 µM (active); in [10], 13 µM (active); in experiment [12], 12 µM (active); in experiment [13] it was 4.67 µM (active). Further, the AC50 in experiment [14] was 4.22 µM (active). In addition, the call in [2], in experiment [3], in experiment [4], in experiment [6], in [7] and in experiment [8] was inactive. The outcome in [16], in [11] and in experiment [19] was inactive.

`CC(O)C#CC(C)O` (configuration not stated): the concentration at half-maximal activity (AC50) in experiment [1] is 143 µM (active); in experiment [2], 127 µM (active); in [3] it was 53.3 µM (active); in [4], 84 µM (active); in experiment [5] it was 24.9 µM (active); in experiment [7], 167 µM (active). Also, the AC50 in experiment [13] is 41.1 µM (active). Further, the call in experiment [6], in [15], in [16], in experiment [17], in experiment [18] and in experiment [14] was inactive. Besides, in experiment [19], the result was inactive.
